Test results taken from PubChem BioAssay AID1159580 (chemical genetic matrix, 2015).
Screen size: about 5,500 compounds; about 2,000 (36%) were called active. About 18% were inconclusive and are not listed. No stated cut-off is given here; in the data, active means normalized growth mostly below about 0.91 (no sharp cut-off); inconclusive means no clear call, values can overlap the other calls; inactive means mostly above about 0.92. The list shows a part of the results.

Experiment: chemical genetic growth profiling, strain panel (AID 1159580);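 further: tested at 20 µM; growth read once vehicle control cultures reached saturation at 30 °C; 1 = growth at the plate median or of vehicle wells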
Conditions: growth OD

Measured: normalized growth

CC[C@@H](C(=O)[C@@H](C)[C@@H](O)[C@H](C)[C@@H]1O[C@@H]([C@@H](CC)C(=O)O)CC[C@@H]1C)[C@H]1OC2(C=C[C@@H](O)[C@]3(CC[C@@](C)([C@H]4CC[C@](O)(CC)[C@H](C)O4)O3)O2)[C@H](C)C[C@@H]1C (some centres undefined)
active: S. cerevisiae deletion strains, locus YJR066W, strain TOR1, stronger effect = lower value 0.237 | S. cerevisiae deletion strains, locus YKL085W, strain MDH1 (second series), stronger effect = lower value 0.812 | S. cerevisiae deletion strains, locus YKL085W, strain MDH1, stronger effect = lower value 0.812 | S. cerevisiae deletion strains, locus YKL160W, strain elf1, stronger effect = lower value 0.879 | S. cerevisiae deletion strains, locus YKR001C, strain vps1, stronger effect = lower value 0.108 | S. cerevisiae deletion strains, locus YLL001W, strain dnm1, stronger effect = lower value 0.833 | S. cerevisiae deletion strains, locus YLL026W, stronger effect = lower value 0.892 | S. cerevisiae deletion strains, locus YLL041C, strain sdh2, stronger effect = lower value 0.926 | S. cerevisiae deletion strains, locus YLR027C, strain aat2, stronger effect = lower value 0.858 | S. cerevisiae deletion strains, locus YLR039C, strain RIC1, stronger effect = lower value 0.294 | S. cerevisiae deletion strains, locus YLR102C, strain apc9, stronger effect = lower value 0.905 | S. cerevisiae deletion strains, locus YLR113W, strain HOG1, stronger effect = lower value 0.176 | S. cerevisiae deletion strains, locus YLR221C, strain rsa3, stronger effect = lower value 0.856 | S. cerevisiae deletion strains, locus YLR258W, strain gsy2, stronger effect = lower value 0.842 | S. cerevisiae deletion strains, locus YLR262C, strain YPT6 (second series), stronger effect = lower value 0.662 | S. cerevisiae deletion strains, locus YLR262C, strain YPT6, stronger effect = lower value 0.183 | S. cerevisiae deletion strains, locus YLR268W, strain sec22, stronger effect = lower value 0.843 | S. cerevisiae deletion strains, locus YLR342W, strain FKS1, stronger effect = lower value 0.852 | S. cerevisiae deletion strains, locus YLR370C, strain arc18, stronger effect = lower value 0.608 | S. cerevisiae deletion strains, locus YLR371W, strain rom2, stronger effect = lower value 0.624 | S. cerevisiae deletion strains, locus YLR418C, strain cdc73, stronger effect = lower value 0.681 | S. cerevisiae deletion strains, locus YML032C, strain rad52, stronger effect = lower value 0.882 | S. cerevisiae deletion strains, locus YML120C, strain ndi1, stronger effect = lower value 0.847 | S. cerevisiae deletion strains, locus YML124C, strain tub3, stronger effect = lower value 0.887 | S. cerevisiae deletion strains, locus YMR205C, strain PFK2, stronger effect = lower value 0.79 | S. cerevisiae deletion strains, locus YMR223W, strain ubp8, stronger effect = lower value 0.838 | S. cerevisiae deletion strains, locus YMR231W, strain pep5, stronger effect = lower value 0.0726 | S. cerevisiae deletion strains, locus YNL183C, strain NPR1, stronger effect = lower value 0.143 | S. cerevisiae deletion strains, locus YNL209W, strain ssb2, stronger effect = lower value 0.916 | S. cerevisiae deletion strains, locus YNL233W, strain BNI4, stronger effect = lower value 0.861 | S. cerevisiae deletion strains, locus YNL250W, strain rad50, stronger effect = lower value 0.868 | S. cerevisiae deletion strains, locus YNL271C, strain bni1, stronger effect = lower value 0.814 | S. cerevisiae deletion strains, locus YNL298W, strain CLA4, stronger effect = lower value 0.439 | S. cerevisiae deletion strains, locus YNL307C, strain MCK1, stronger effect = lower value 0.862 | S. cerevisiae deletion strains, locus YNR052C, strain pop2, stronger effect = lower value 0.735 | S. cerevisiae deletion strains, locus YOL006C, strain TOP1, stronger effect = lower value 0.192 | S. cerevisiae deletion strains, locus YOL147C, strain pex11, stronger effect = lower value 0.884 | S. cerevisiae deletion strains, locus YOR061W, strain CKA2, stronger effect = lower value 0.642 | S. cerevisiae deletion strains, locus YOR069W, strain VPS5, stronger effect = lower value 0.797 | S. cerevisiae deletion strains, locus YOR070C, strain gyp1, stronger effect = lower value 0.9 | S. cerevisiae deletion strains, locus YOR083W, strain WHI5, stronger effect = lower value 0.855 | S. cerevisiae deletion strains, locus YOR106W, strain vam3, stronger effect = lower value 0.0692 | S. cerevisiae deletion strains, locus YOR136W, strain idh2, stronger effect = lower value 0.905 | S. cerevisiae deletion strains, locus YOR144C, strain elg1, stronger effect = lower value 0.885 | S. cerevisiae deletion strains, locus YOR231W, strain MKK1, stronger effect = lower value 0.201 | S. cerevisiae deletion strains, locus YOR265W, strain rbl2, stronger effect = lower value 0.897 | S. cerevisiae deletion strains, locus YOR270C, strain vph1, stronger effect = lower value 0.287 | S. cerevisiae deletion strains, locus YOR290C, strain snf2, stronger effect = lower value 0.863 | S. cerevisiae deletion strains, locus YOR316C, strain cot1, stronger effect = lower value 0.908 | S. cerevisiae deletion strains, locus YPL051W, strain arl3, stronger effect = lower value 0.721 | S. cerevisiae deletion strains, locus YPL240C, strain hsp82, stronger effect = lower value 0.922 | S. cerevisiae deletion strains, locus YPL256C, strain CLN2, stronger effect = lower value 0.265 | S. cerevisiae deletion strains, locus YPR119W, strain clb2, stronger effect = lower value 0.92 | S. cerevisiae deletion strains, locus YPR163C, strain tif3, stronger effect = lower value 0.538 | S. cerevisiae deletion strains, locus YPR167C, strain met16, stronger effect = lower value 0.865 | S. cerevisiae deletion strains, strain wtn01, stronger effect = lower value 0.815
inactive: S. cerevisiae deletion strains, locus YKL009W, strain mrt4, stronger effect = lower value 0.934 | S. cerevisiae deletion strains, locus YKL068W, stronger effect = lower value 1.02 | S. cerevisiae deletion strains, locus YKL190W, strain CNB1, stronger effect = lower value 0.925 | S. cerevisiae deletion strains, locus YKR026C, strain gcn3, stronger effect = lower value 0.933 | S. cerevisiae deletion strains, locus YKR091W, strain srl3, stronger effect = lower value 0.937 | S. cerevisiae deletion strains, locus YLR058C, strain SHM2, stronger effect = lower value 0.935 | S. cerevisiae deletion strains, locus YLR320W, strain mms22, stronger effect = lower value 0.928 | S. cerevisiae deletion strains, locus YLR330W, strain CHS5, stronger effect = lower value 0.927 | S. cerevisiae deletion strains, locus YLR342W, strain FKS1 (second series), stronger effect = lower value 0.821 | S. cerevisiae deletion strains, locus YLR357W, strain rsc2, stronger effect = lower value 0.988 | S. cerevisiae deletion strains, locus YLR384C, strain iki3, stronger effect = lower value 0.954 | S. cerevisiae deletion strains, locus YML016C, strain PPZ1, stronger effect = lower value 0.978 | S. cerevisiae deletion strains, locus YMR058W, strain fet3, stronger effect = lower value 0.908 | S. cerevisiae deletion strains, locus YMR078C, strain ctf18, stronger effect = lower value 0.937 | S. cerevisiae deletion strains, locus YMR125W, strain sto1, stronger effect = lower value 0.932 | S. cerevisiae deletion strains, locus YMR129W, stronger effect = lower value 0.937 | S. cerevisiae deletion strains, locus YMR307W, strain GAS1, stronger effect = lower value 0.801 | S. cerevisiae deletion strains, locus YNL067W, strain RPL9B, stronger effect = lower value 0.963 | S. cerevisiae deletion strains, locus YNL071W, strain lat1, stronger effect = lower value 0.96 | S. cerevisiae deletion strains, locus YNL128W, strain TEP1, stronger effect = lower value 0.969 | S. cerevisiae deletion strains, locus YNL153C, strain GIM3, stronger effect = lower value 0.911 | S. cerevisiae deletion strains, locus YNL248C, strain rpa49, stronger effect = lower value 0.95 | S. cerevisiae deletion strains, locus YNL322C, strain KRE1 (second series), stronger effect = lower value 0.963 | S. cerevisiae deletion strains, locus YNR049C, strain mso1, stronger effect = lower value 0.923 | S. cerevisiae deletion strains, locus YOL012C, strain htz1 1.26 | S. cerevisiae deletion strains, locus YOR001W, strain rrp6, stronger effect = lower value 0.909 | S. cerevisiae deletion strains, locus YOR080W, strain dia2, stronger effect = lower value 0.961 | S. cerevisiae deletion strains, locus YOR184W, strain ser1, stronger effect = lower value 0.892 | S. cerevisiae deletion strains, locus YPL055C, strain LGE1, stronger effect = lower value 0.934 | S. cerevisiae deletion strains, locus YPL078C, strain atp4, stronger effect = lower value 0.939 | S. cerevisiae deletion strains, locus YPL106C, strain sse1, stronger effect = lower value 0.932 | S. cerevisiae deletion strains, locus YPR141C, strain kar3, stronger effect = lower value 1 | S. cerevisiae strains, strain wild type, stronger effect = lower value 0.925
